Experimental data published in PubChem BioAssay AID504332 (National Center for Advancing Translational Sciences (NCATS), 2011).
About 31,000 (8.9%) of roughly 350,000 compounds were called active. Roughly 15% stayed inconclusive and do not appear here. Many of the other results were omitted from the sample, so actives are more common in it than they were. A number with no mark means an inactive call. Calls follow the shape of the dose curve; as a rule, active = well fitted inhibition curve with a large enough effect; inconclusive = small, poorly fitted or top-dose-only effect; inactive = no such curve, though single readings can be large or run the other way.

What follows are compounds tested against Histone-lysine N-methyltransferase EHMT2 (Homo sapiens) (UniProt Q96KQ7) (assay: qHTS Assay for Inhibitors of Histone Lysine Methyltransferase G9a). Conditions: G9a H3K9 monomethylation, AlphaScreen, 2 h; series mostly up to 59 µM; activity, negative = inhibition: at the top concentration.
Method in brief: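 Quantitative HTS format: methyltransferase activity on a biotin-tagged H3K9 peptide is measured by AlphaScreen, using a rabbit anti-monomethyl-H3K9 antibody with streptavidin donor and anti-IgG acceptor beads. Final levels are 20 nM enzyme, 500 nM peptide, 20 uM SAM; 2 h RT.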
% is scaled to controls: 0 for no effect and ±100 for the full control effect; potency is read from the fitted curve at half-maximal effect.
Also: nearly all actives have a fitted effect of over 75% in size.

Histone-lysine N-methyltransferase EHMT2 (Homo sapiens), sequence (Q96KQ7 913-1193 limits assumed): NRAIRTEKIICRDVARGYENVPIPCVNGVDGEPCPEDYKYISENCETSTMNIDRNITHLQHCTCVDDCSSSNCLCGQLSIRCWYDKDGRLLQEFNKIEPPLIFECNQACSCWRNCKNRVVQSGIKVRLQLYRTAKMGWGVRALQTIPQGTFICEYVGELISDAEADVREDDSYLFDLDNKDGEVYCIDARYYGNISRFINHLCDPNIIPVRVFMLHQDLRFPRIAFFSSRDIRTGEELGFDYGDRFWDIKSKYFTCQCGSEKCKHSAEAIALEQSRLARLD

Structure (SMILES) | activity, negative = inhibition | Potency
CC(C)(C)c1ccc(C(=O)NCCC(=O)NCc2ccco2)cc1 |  | 44.7 µM (active)
COc1cccc(NC(=O)Nc2ccc3c(c2)N(C)C(=O)c2ccccc2S3)c1 | -33.9% | 
Cc1ccc(/C=N/NC(=S)Nc2cccc(S(=O)(=O)N(C)C)c2)o1 |  | 50.1 µM (active)
C/C(=N\NC(=O)c1ccccc1F)c1ccccn1 | 36.1% [at 102 µM] | 
CCC1CCCCN1Cc1c(O)ccc2c(=O)c(Oc3ccccc3Cl)c(C(F)(F)F)oc12 (centres undefined) | 0.282% | 
O=C(NCCc1ccc(C(F)(F)F)cc1)c1ccc2c(c1)OCO2 | 13.1% | 
COc1ccccc1CNS(=O)(=O)CC12CCC(CC1=O)C2(C)C (centres undefined) | -2.74% [at 102 µM] | 
Nc1nonc1-n1nnc(C(=O)N/N=C/c2c[nH]c3ccccc23)c1-c1ccccc1 | 96.6% [at 102 µM] | 
COc1ccccc1NC(=O)c1ccc(N2CC3CC(C2)c2cccc(=O)n2C3)c(NC(=O)c2cccnc2)c1 (centres undefined) |  | 15.8 µM (active)
Cn1nccc1C(=O)NC1CCCc2c1cnn2-c1ccc(F)cc1F (centres undefined) |  | 79.4 µM (active)
O=C(/C=C/Sc1ncn[nH]1)c1ccc(Cl)cc1 |  | 39.8 µM (active)
CCN(CC)C(CNC(=O)CSc1nnnn1-c1cccc(F)c1)c1ccco1 (centres undefined) | 5.11% [at 12.7 µM] | 
COc1ccc(C2NC(=O)N(C)C3=C2C(=O)N(c2ccc(C(=O)O)cc2)C3)cc1 (centres undefined) | -0.267% | 
CCC(c1nnnn1C1CCCC1)N1CCN(C(=O)c2ccco2)CC1 (centres undefined) |  | 17.8 µM (active)
COc1ccc(OCc2cc(C(=O)N3CCCC3)no2)c2ccccc12 |  | 39.8 µM (active)
Cc1ccc(C)c2sc(NC(=O)c3ccc(S(=O)(=O)N4CCCC4)cc3)nc12 | 4.68% | 
Cc1cc(NS(=O)(=O)c2ccc(NC(=O)C(C)Oc3cccc(C)c3C)cc2)nc(C)n1 (centres undefined) | 53.2% [at 102 µM] | 
COc1cccc(-c2nnc(SCC(=O)N3CCC(C)CC3)o2)c1 | 1.74% | 
O=C(CSc1ncnc2sccc12)N1CCN(C(=O)c2cccs2)CC1 | 14% [at 12.7 µM] | 
Cc1cccc(OCCSc2nc3ccccc3n2CC(=O)N2CCCCC2)c1C |  | 12.6 µM (active)
COc1cc2c(cc1OC)C(c1ccncc1)CC(=O)N2 (centres undefined) | -34% [at 2.33 µM] | 
Cc1c(C)n2c(SCC(=O)N3CCCC3)nnc2[nH]c1=O | 6.3% | 
Cc1ccc2cccc(NC(=O)C(C)Oc3ccc(C)c(C)c3)c2n1 (centres undefined) | 0.0636% | 
CCOc1cc(/C=C(\C#N)c2nc(-c3cccs3)c(NC(C)=O)s2)ccc1O | 8.33% | 
CC(=O)c1sc(N)nc1C | -2.73% [at 2.33 µM] | 

Structure (SMILES) | activity, negative = inhibition | Potency
COc1ccc(CN(C)C(=O)c2cc(-c3ccc(C)cc3C)nc3ccccc23)c(OC)c1OC | -28.5% [at 102 µM] | 
O=C(CSc1nnc(CNC(=O)c2ccccc2)n1-c1ccc(F)cc1)Nc1ccccc1F | -18.3% | 
CCOC(=O)c1sc2nc(CSCC(=O)OCc3ccc(C(=O)OC)o3)[nH]c(=O)c2c1C | -43.1% | 
CCCCc1nc2ccccc2c(=O)n1NC(=O)c1c(O)c2cccc3c2n(c1=O)CC3 | 7.74% | 
Cc1nn(-c2ccc(N3CCCCC3)nn2)c(C)c1CCC(=O)NCc1ccc(F)cc1 | 0.738% | 
O=C(CN1C(=O)NC2(CCCC2)C1=O)OCCOc1ccc(F)cc1 | -1.07% [at 0.501 µM] | 
C=CCNC(=S)N/N=C/c1ccc(OCc2ccccc2)cc1 | 12.6% [at 102 µM] | 
O=C(CSc1nc2nccnc2c(=O)n1CCc1c[nH]c2ccccc12)Nc1ccccc1F | -1.63% | 
N#C/C(=C/c1ccc(-c2ccccc2[N+](=O)[O-])o1)C(=O)NCCN1CCCCC1 | 16.8% [at 12.7 µM] | 
COc1cc2nc(NCC(C)c3ccccc3)n3nc(-c4ccccc4)nc3c2cc1OC (centres undefined) | -20.5% | 
CNC(=S)N/N=C/c1ccc(N2CCOCC2)s1 |  | 28.2 µM (active)
Cc1cccc(NC(=O)C2CCCN2S(=O)(=O)c2cccc3nsnc23)c1C (centres undefined) | -3.86% | 
CCCN(CCC)CCCNC(=O)Cn1cc2c(n1)-c1c(oc(C(=O)N3CCCC3)c1C)CC2 | -27.7% | 
CCn1cc(C(=O)N2CC(C)CC(C)C2)c(=O)c2cc(S(=O)(=O)N3CCCC3)ccc21 (centres undefined) | 12.6% [at 102 µM] | 
Cc1cccc(C(=O)NCC(=O)OCC(=O)N(C)CC(=O)Nc2ccccc2Cl)c1 | 8.39% | 
CCc1ccc(-n2nnc(-c3nc(-c4ccccc4)no3)c2C)cc1 | 6.71% | 
O=C(Nc1ccc2nc(SCC(=O)N3CCCc4ccccc43)sc2c1)c1ccc(Cl)cc1 | -5.84% | 
O=C(NCC(c1ccc(Cl)cc1)N1CCOCC1)c1ccccc1F (centres undefined) | 0.409% | 
CCN1C(=O)[C@@H]2[C@@H](c3ccc(-c4ccc(OC)cc4)c(OC)c3)N3CCC[C@@]3(C(=O)OC)[C@@H]2C1=O | -8.12% [at 2.33 µM] | 
Cc1ccc(-n2c(N)c(C(=O)N3CCOCC3)sc2=S)c(C)c1 |  | 7.94 µM (active)
CCc1ccccc1NC(=O)CN(C)C(=O)COc1ccc(C)nc1[N+](=O)[O-] | 23% | 
CCc1cccc(C)c1NC(=S)N(CCCN1CCN(C)CC1)Cc1cccs1 | 112% | 
CC(C)c1ccc(/C=C/C(=O)NCCCN2CCOCC2)cc1 | 13.3% | 
COc1cccc(N2CC(C(=O)NCc3n[nH]c(=O)c4ccccc34)CC2=O)c1 (centres undefined) | -7.83% [at 2.33 µM] | 
CCOC(=O)c1c(NC(=O)NC(C)(C)C)sc2c1CCN(C)C2 | 7.1% [at 102 µM] | 

Structure (SMILES) | activity, negative = inhibition | Potency
CC(c1ccccn1)N(C)C(=O)c1ccc2nc(Cc3cccc(Cl)c3)oc2c1 (centres undefined) | 75.5% [at 102 µM] | 
Cc1c(C(=O)OCC(=O)N2CCCC2=O)oc2ccccc12 | -40.6% [at 102 µM] | 
O=C(CC1N=C2c3ccccc3N=C(SCc3cccc(Cl)c3)N2C1=O)NCc1ccc2c(c1)OCO2 (centres undefined) | 2.58% | 
CC(=O)c1nc2ccccc2n1Cc1ccccc1 | 4.37% [at 102 µM] | 
CC(C)c1nc(CNC(=O)CC2C(=O)NCCN2Cc2ccoc2)cs1 (centres undefined) | -29.4% [at 102 µM] | 
Cn1c(SCC(=O)N2CCOCC2)nnc1-c1ccc(NC(=O)c2ccccc2F)cc1 |  | 50.1 µM (active)
CCOc1ccc(CNC(=O)C2CCCN(S(=O)(=O)N(CC)c3ccc(OCC)cc3)C2)cc1 (centres undefined) | -17.3% | 
CCc1cccc(NC(=O)CCCN2C(=O)C(c3ccccc3)Oc3cccnc32)c1 (centres undefined) | 26% [at 0.0925 µM] | 
CC(=O)Nc1ccc(S(=O)(=O)NNC(=O)CCc2ccccc2)cc1 | -29% [at 12.7 µM] | 
CCn1c(=N)n(CC(=O)c2cccc(OC)c2)c2ccccc21 |  | 44.7 µM (active)
COc1ccccc1-c1nnc(C2CCN(C(=O)c3ccc(Cl)cc3)CC2)o1 | 0.515% | 
O=S(=O)(NCCS(=O)(=O)N1CCN(c2ccccc2)CC1)c1ccc(F)cc1 | -3.65% [at 102 µM] | 
NC(=O)c1ccc(Nc2ccc3nonc3c2[N+](=O)[O-])cc1 |  | 56.2 µM (active)
COC(=O)C1=C(C)NC(=O)/C1=C/c1ccc(CNS(=O)(=O)c2ccc(C)cc2)o1 |  | 50.1 µM (active)
Cc1c(CC(=O)N2CCN(C(=O)C3COc4ccccc4O3)CC2)c(=O)oc2c(O)c(O)ccc12 (centres undefined) |  | 12.6 µM (active)
Cc1ccc(NC2(C#N)C(=O)Nc3ccccc32)cc1 (centres undefined) | -25.6% [at 2.33 µM] | 
COc1cccc(NC(=O)NCCN2CCCCC2)c1 | 11.8% [at 102 µM] | 
C/C(=N\Nc1ncc(Cl)cc1Cl)c1ccc(S(=O)(=O)NCc2ccco2)cc1 | -15.6% | 
CCCCc1ccc(NC(=S)N2CCCC(CO)C2)cc1 (centres undefined) | 22.7% | 
Cc1ccc(NC(=O)C2CC2c2ccccc2)cc1 (centres undefined) | 18.3% [at 2.33 µM] | 
COC(=O)c1cc(Oc2ccc(S(=O)(=O)N3CCOCC3)cc2[N+](=O)[O-])cc(C(=O)OC)c1 | 19.1% [at 12.7 µM] | 
CC(=O)c1sc(N2C(=O)c3oc4ccccc4c(=O)c3C2c2ccc(C)cc2)nc1C (centres undefined) |  | 2 µM (active)
CC(=O)Nc1ccc(/C=C/C(=O)c2ccccc2)cc1 | -1.87% [at 2.33 µM] | 
CCCC12CN3CC(C)(CN(C1)C3c1ccccc1Cl)C2=O (centres undefined) | -38% | 
Cc1ccc(NC(=O)c2oc3ccc(S(=O)(=O)N4CCCCC4)cc3c2C)cc1Cl | 0.299% | 

Structure (SMILES) | activity, negative = inhibition | Potency
CCOC(=O)c1ccc(NC(=O)c2ncn(-c3ccccc3)n2)cc1 | 7.4% | 
COC(=O)c1c(C)oc2ccc(N(C(=O)Oc3ccccc3)S(=O)(=O)c3ccccc3)cc12 | -0.954% | 
Cc1cc(C(=O)OCC(=O)Nc2ccccc2Cl)c(C)o1 | -9.85% [at 12.7 µM] | 
COc1ccccc1OCCNC(=O)c1cc([N+](=O)[O-])cc([N+](=O)[O-])c1 | -33.4% [at 102 µM] | 
S=C(Nc1ccc(Br)cc1Cl)NC1CCN(Cc2ccccc2)CC1 | 1.73% [at 102 µM] | 
CCOC(=O)/C(C#N)=C/c1ccc(N2CCCCC2)cc1 | 442% [at 102 µM] | 
CCN1C(=NCCc2cccnc2)N[C@@H](c2ccccc2)[C@H](C(=O)OC)[C@H]1C | -5.2% [at 12.7 µM] | 
COc1ccc(C(=O)N(CCN2CCOCC2)CC(=O)NC2CCCC2)cc1OC |  | 50.1 µM (active)
Cc1cc(C(=O)COc2ccc(Br)cc2F)c(C)n1C1CC1 | -8.88% | 
CCOc1ccc(NC(=O)c2cc(C)nc3ccccc23)cc1 | 7.25% [at 102 µM] | 
Cc1cccc(C(=O)OCC(=O)Nc2ccc(F)cc2)c1 | -7.9% [at 102 µM] | 
NS(=O)(=O)c1ccc2nc(NC(=O)C3=COCCO3)sc2c1 | 36.2% | 
COc1ccc(CNC(=O)c2ccc3c(c2)nc2n3CCOC2)c(OC)c1 | 1.96% | 
COc1cccc(NC(=O)CN(C)CC(=O)c2c(N)n(Cc3ccccc3)c(=O)n(C)c2=O)c1 | -2.39% [at 2.33 µM] | 
COc1ccc(N2CCN(C3CCCCC3NS(=O)(=O)c3ccccc3)CC2)cc1 (centres undefined) |  | 22.4 µM (active)
Cc1cc(C)c(NC(=O)c2cc3sc(Cl)cc3n2C)c(C)c1 | 5.54% | 
CCc1ccc(N(CC(=O)NCc2cccnc2)S(=O)(=O)c2ccccc2)cc1 | 11% [at 102 µM] | 
Cc1ccc2nc(-c3ccc(C)c(NC(=O)Cc4ccccc4)c3)oc2c1 | 9.96% | 
CCOC(=O)c1cc2c(=O)n3ccccc3nc2n(CC2CCCO2)c1=NC(=O)c1ccccc1F (centres undefined) | 10.2% | 
CC(=O)c1cccc(Nc2ccc3cc(S(=O)(=O)N4CCC(C)CC4)ccc3n2)c1 | 1.63% | 
COc1ccc(/C=C2/C(=O)OCc3cc(OC)c(OC)cc32)c(OC)c1 | 20.5% | 
CC(Nc1nc(C(F)(F)F)nc2ccccc12)c1cccs1 (centres undefined) | 94.6% [at 102 µM] | 
CCc1cc2c(-c3ccccc3)cc(=O)oc2c2c1OCN(Cc1ccc(C)cc1)C2 | 29.3% | 
CCC(=O)Nc1cccc(C(=O)OCc2cc(=O)n3nc(CC)sc3n2)c1 | -1.91% [at 12.7 µM] | 
